# AGP1-GFP MLPCN: alters AGP1-GFP fluorescence in TOR pathway yeast screen. GFP response vs DMSO, % at 10 µM. AID 2066. hit rate 0.02% among 320,000. S. cerevisiae AGP1-GFP multiplex flow cytometry, 3 h; GFP as percent of DMSO wells;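 active = GFP response relative to DMSO above a set limit, near screen average plus 3 SD, cut at about 150% in these data; inconclusive = fewer than 70 cells counted for the yeast strain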;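 also: median GFP channel fluorescence of the gated AGP1 strain per well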
# CIT2-GFP yeast: yeast TOR pathway CIT2-GFP modulation. S. cerevisiae CIT2-GFP strain, flow cytometry, 3 h; 100 means same as DMSO wells. GFP response vs DMSO, % at 10 µM. hit rate 0.065% among 320,000. AID 2029;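 active = GFP response relative to DMSO above a set limit, near the screen mean plus 3 SD, cut at about 150% in these data; inconclusive = Fewer than 70 cells measured for a yeast strain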;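 also: ratio of well median GFP fluorescence to mean of DMSO wells on the plate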
# RPL19A TOR yeast: yeast TOR pathway RPL19A-GFP modulation; percent response vs DMSO, % at 10 µM; S. cerevisiae RPL19A-GFP strain, flow cytometry, 3 h; stronger effect = lower value; AID 2025; hit rate 0.3% among 330,000;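 active = percent response vs DMSO below 50%; inconclusive = fewer than 70 events counted for the yeast strain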;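 also: median channel GFP fluorescence of the barcoded RPL19A-GFP strain; ratio of sample median GFP to plate DMSO average so 100% = DMSO; lower means less RPL19A-GFP as with rapamycin TOR inhibition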
# MEP2-GFP yeast: alters MEP2-GFP fluorescence in TOR pathway yeast screen. hit rate 0.51% among 330,000. GFP response vs DMSO, % at 10 µM. AID 2016. S. cerevisiae MEP2-GFP strain, flow cytometry GFP, 3 h; 100% = DMSO control level;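 active = GFP response versus DMSO above a set limit, roughly screen mean plus 3 SD, cut at about 180% in these data; inconclusive = fewer than 70 cells counted for a yeast strain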;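 also: median GFP fluorescence of the barcode-gated MEP2-GFP cells per well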
# LAP4-GFP MLPCN: yeast TOR pathway LAP4-GFP modulation; GFP response vs DMSO, % at 10 µM; S. cerevisiae LAP4-GFP multiplex, flow cytometry GFP, 3 h; median GFP as percent of DMSO wells; hit rate 0.34% among 320,000;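 active = GFP response vs DMSO above a set limit, about the screen mean plus 3 SD, cut at about 150% in these data; inconclusive = under 70 cell events counted for the yeast strain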
# Starred values were filed as active, the others as inactive; ? = inconclusive; nt = not tested or not shown; [ ] = remark or other dose. In the library only some 0.92% were active in any assay of this set; here they are far more common.
SMILES,AGP1-GFP MLPCN,CIT2-GFP yeast,RPL19A TOR yeast,MEP2-GFP yeast,LAP4-GFP MLPCN
Cc1ccc(NC(=O)c2cc(NC(=O)c3ccco3)ccc2N2CCCCC2)cc1,?,?,27*[may fluoresce violet],371*[may fluoresce violet],90
COc1cc(/C=N/n2cnnc2)ccc1OCCOc1ccccc1,29,?,nt,262*[may fluoresce violet],90
O=C(NCC(=O)N1CCCC1)c1cccs1,120,145,111,174,152*
Cn1c(/C=C/c2ccc([N+](=O)[O-])o2)nc2ccccc2c1=O,90,180*[may fluoresce green],126,248*[may fluoresce green],nt
CCOC(=O)CN(Cc1ccccc1)C(=O)OC(C)(C)C,87,89,100,94,136
CCCCC(=O)OCC(=O)N1N=C(c2c[nH]c3ccccc23)C(O)C1c1ccc(OC)cc1 (stereo not given),103,98,102,100,94
COc1ccc(Cl)cc1S(=O)(=O)NC(C)C(=O)NCc1cccnc1 (stereo not given),97,98,103,102,91
Cc1cc(O)ccc1C1(c2ccc(O)cc2C)OC(=O)c2ccccc21,102,103,99,101,103
CC1CC(=O)Nc2ccccc2N1S(=O)(=O)c1ccc(C(F)(F)F)cc1 (stereo not given),115,162*[may fluoresce green],95,111,108
COCCNC(=O)c1c(N)n(CCCn2ccnc2)c2nc3ccccc3nc12,?,?,44*[may fluoresce violet],224*[may fluoresce violet],79
COc1ccc(/C=C(\NC(=O)c2ccc(C)cc2)C(=O)Nc2ccc(C(=O)O)cc2)cc1,94,99,104,104,94
CCC(=O)N1COC[C@@H]1Cc1ccccc1,?,?,23*[may fluoresce violet],211*[may fluoresce violet],59
O=C(O)c1cccc(S(=O)(=O)Nc2ccccc2Cc2ccccc2)c1,20,?,53,265*[may fluoresce violet],96
Cc1ccc(NC(=O)/C(C#N)=C/c2ccc(C)s2)c(C)c1,?,?,56,468*[may fluoresce violet],115
Cn1c(=NC(=O)C(C)(C)C)sc2cccc(F)c21,28,?,83,210*[may fluoresce violet],100
COc1ccc(-c2nc3ccccc3c(=O)n2CCCN2CCOCC2)cc1,105,108,104,109,113
COc1cccc(/C=N/NC(=O)CC2C(=O)NN=C2C)c1O (stereo not given),?,?,11*[may fluoresce violet],?,?
CCOc1cc(/C=C2\C(=O)ON=C2c2ccccc2)ccc1OC,78,101,101,93,118
COc1ccc2cc(OCC(=O)NNC(=O)Nc3ccc(C(C)=O)cc3)ccc2c1,102,105,96,109,105
Cc1cc(C(=O)COC(=O)C2=COCCO2)c(C)n1-c1ccccc1,98,102,98,98,95
Cc1ccc(C2=NOC(=O)/C2=C\c2ccccc2)cc1,96,101,96,93,142
COc1ccc(CNS(=O)(=O)c2ccc3c(c2)C(C)(C)C(=O)N3C)cc1,22,?,57,823*[may fluoresce violet],114
CCC(=O)N1CCc2cc(S(=O)(=O)CCC(=O)Nc3ccc(OC)cc3)ccc21,?,?,20*[may fluoresce violet],132,77
COc1ccc(C2=NS(=O)(=O)N(C)C(C(=O)N3CCC(C(N)=O)CC3)=C2)cc1,102,103,97,96,96
COc1ccc(C2=CC3=C(Br)C(=O)C(C)(OC(=O)c4ccco4)C(=O)C3=CO2)cc1 (stereo not given),11,?,46*[may fluoresce violet],104,106
SMILES,AGP1-GFP MLPCN,CIT2-GFP yeast,RPL19A TOR yeast,MEP2-GFP yeast,LAP4-GFP MLPCN
CC(C)(C)C(=O)Nc1ccc(C(=O)COC(=O)c2ccccn2)cc1,96,101,100,99,95
Cc1ccc(-c2nc3c(Cl)cc(Cl)cc3c(=O)n2O)cc1,96,96,105,96,104
CCOc1ccc2nc(SCC(=O)NCC3CCCO3)c(C#N)cc2c1 (stereo not given),49,93,99,211*,112
C(=N\Nc1nc(Nc2ccccc2)nc(N2CCOCC2)n1)/c1c[nH]c2ccccc12,?,?,42*[may fluoresce violet],447*[may fluoresce violet],96
COc1cc(C(=O)OCC(=O)N2CC(C)OC(C)C2)cc(OC)c1OC (stereo not given),99,96,97,98,100
N/C(=N\OC(=O)c1cccc([N+](=O)[O-])c1)c1cccnc1,?,?,24*[may fluoresce violet],215*[may fluoresce violet],77
Cc1ccccc1NC(=O)CCc1nnc2ccc(N3CCC4(CC3)OCCO4)nn12,101,102,104,110,104
O=C(CSCc1cccc(Br)c1)N=Nc1c(O)[nH]c2ccccc12,110,116,65,136,165*
O=C(NC(=S)Nc1ccc2oc(=O)ccc2c1)c1cccc(F)c1,100,108,101,105,92
O=C(CCN1C(=O)S/C(=C/c2ccccc2)C1=O)Nc1ccc(O)c(C(=O)O)c1,?,?,17*[may fluoresce violet],142,86
C1CCN(c2nc(N3CCCCC3)nc(N3CCNCC3)n2)CC1,82,?,92,218*[may fluoresce violet],99
Cn1c(N)c(C(=O)COC(=O)c2ccc(OC(F)F)cc2)c(=O)n(C)c1=O,91,81,89,97,87
COc1cccc2c1Oc1ncccc1N(C(=O)CCC(=O)NCc1cccc(C)c1)C2,15,103,38*,148,89
Nc1nc(COc2ccc(F)cc2Cl)nc(N2CCCCC2)n1,102,103,104,104,95
O=S(=O)(Nc1nc2c(s1)CCCC2)c1ccc2ccccc2c1,99,104,96,97,94
O=C1NC[C@@H](c2ccccc2)OC(=O)[C@@H](Cc2ccc(F)cc2)CC/C=C/C[C@@H]1CC(=O)N(CCO)Cc1ccccc1,109,108,110,98,109
CC(=O)Nc1ccc(Nc2cc(C)nc3c(-c4ccc(Cl)cc4)c(C)nn23)cc1,87,102,99,262*,127
Cc1nnc(N2CCC(C(=O)N3CCCCC3)CC2)c2nn(-c3ccc(Cl)cc3)c(C)c12,95,99,97,115,96
COc1ccc(CCn2c(=N)c(C(=O)NC3CCCC3)cc3c(=O)n4ccccc4nc32)cc1,97,96,99,99,97
COc1cccc(NC(=O)C(=O)NCCCN2CCCC2=O)c1,100,96,91,96,94
O=C(Cc1ccccn1)c1ccc(F)cc1,94,96,108,96,103
CC1=CC(c2ccccc2)n2nc(N3C(=O)C4CC=CCC4C3=O)nc2N1 (stereo not given),nt,?,44*[may fluoresce violet],448*[may fluoresce violet],101

# Assay outcomes (PubChem)
